In the library only some 1.7% were active in any assay of this set; here they are far more common.
KCNH2 3.1 inh = KCNH2 3.1 (human) potassium channel inhibition. U2OS KCNH2 3.1, thallium flux FluxOr; active compounds read low. activity change, % (tested at about 1.8 µM). 340,000 compounds, 0.95% hits. AID 720553;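 active = maximum activity change below -70%; inconclusive = maximum activity change from -70% to -50%; inactive = maximum activity change above -50%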;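 note: thallium influx rate constant from kinetic fluorescence after stimulation buffer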
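Kinetic fluorescence (2 min after stimulation buffer) measures Tl+ influx through KCNH2 3.1 expressed by viral transduction in U2OS cells; the rate constant is normalized against DMSO controls serving as positive and negative references.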
RXFP1 ag = agonists of human relaxin receptor RXFP1. Q9HBX9. 370,000 compounds, 0.3% hits. HEK293T-RXFP1 cAMP TR-FRET, 30 min; response scale: percent of porcine relaxin response, buffer zero. Potency, µM (doses to about 57.5 µM), actives largely listed as activators; active = well fitted activation curve with a large enough effect; inconclusive = small, poorly fitted or top-dose-only effect; note: nearly all actives have a fitted effect of over 60% in size
Target sequence (Q9HBX9 whole entry, looked up): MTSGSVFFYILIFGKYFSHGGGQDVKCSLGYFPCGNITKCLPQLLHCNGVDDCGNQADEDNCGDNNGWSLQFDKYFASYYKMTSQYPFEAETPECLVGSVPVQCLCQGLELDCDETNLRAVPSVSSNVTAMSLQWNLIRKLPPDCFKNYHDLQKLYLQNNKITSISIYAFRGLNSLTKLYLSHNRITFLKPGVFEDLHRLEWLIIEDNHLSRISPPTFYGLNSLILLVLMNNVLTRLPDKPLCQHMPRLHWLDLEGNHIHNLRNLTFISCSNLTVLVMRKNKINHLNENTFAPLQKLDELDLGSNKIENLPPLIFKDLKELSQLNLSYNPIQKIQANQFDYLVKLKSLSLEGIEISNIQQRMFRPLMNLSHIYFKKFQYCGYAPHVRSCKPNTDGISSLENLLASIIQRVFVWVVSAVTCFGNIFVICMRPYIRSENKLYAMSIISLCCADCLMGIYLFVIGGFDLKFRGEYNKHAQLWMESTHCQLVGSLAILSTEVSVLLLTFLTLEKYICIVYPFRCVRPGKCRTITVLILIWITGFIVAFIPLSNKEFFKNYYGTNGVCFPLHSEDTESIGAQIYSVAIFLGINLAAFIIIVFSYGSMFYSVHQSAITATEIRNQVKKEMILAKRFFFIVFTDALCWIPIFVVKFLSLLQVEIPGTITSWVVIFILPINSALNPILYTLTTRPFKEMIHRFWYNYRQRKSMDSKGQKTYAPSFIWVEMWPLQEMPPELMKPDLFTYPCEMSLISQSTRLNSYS
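HEK293 cells stably expressing RXFP1, treated 30 min at 37C with compounds plus PDE4 inhibitor Ro 20174; cAMP measured by HTRF TR-FRET. Normalized to buffer and 29 nM porcine relaxin; EC50 by Hill fit.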
pAkt inh = blocks phosphorylation of Akt; Neuro2A IGF-stimulated pAkt S473 HTRF, 20 min; active compounds read low; activity change, % for hits at 50 µM; 360,000 compounds, 0.32% hits; in the data active = activity change below about -80%; inconclusive = mostly about -51% to -80%
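Single-point screen (50 µM final compound) in Neuro2A cells stimulated 20 min with 6 nM IGF at 37 deg C. After lysis, Ser473-phosphorylated Akt read by HTRF (ex 330 nm, em 615/665 nm) as the 665/615 ratio.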
hERG WT inh = KCNH2 (human, wildtype) channel inhibition; Q12809; activity change, % at 1.84 µM; U2OS, BacMam KCNH2, thallium flux FluxOr; active compounds read low; 340,000 compounds, 0.37% hits;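 active = maximum activity change below -70%; inconclusive = maximum activity change between -70% and -50%; inactive = maximum activity change above -50%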
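U2OS cells were transduced with wild-type KCNH2 virus (2.03 x 10^8 / mL) for 4 h at room temperature, then cultured overnight at 37 C. Thallium flux was read with FluxOr dye. Rate constants were normalized to DMSO controls.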
RXFP1 antag = blocks the human relaxin receptor RXFP1. 350,000 compounds, 0.59% hits. HEK293-RXFP1, relaxin-stimulated cAMP HTRF, 30 min; active compounds read low. activity change, negative = inhibition, % at 57.5 µM. Q9HBX9;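 active = activity change of -60% or lower, but not beyond a set lower limit; inconclusive = change between -60% and -40%, or beyond the set limit; inactive = change above -40%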
Numbers stand for hits; ! = repeats disagree.

`CCCCCCN1C[C@@H](n2cc(COC(=O)c3ccccc3)nn2)[C@H](O)C[C@@H]1c1ccc(Cl)cc1` gave KCNH2 3.1 inh inactive, pAkt inh inactive, hERG WT inh inactive and RXFP1 antag inactive.
`CCOC(=O)Cc1nnc(NC(=O)c2ccco2)s1` gave KCNH2 3.1 inh inactive, RXFP1 ag inactive, pAkt inh -122%, hERG WT inh inactive and RXFP1 antag inactive.
For OCCC1CN(Cc2ccc(-n3cccn3)cc2)CCN1Cc1ccccc1 (stereo not drawn) the results were KCNH2 3.1 inh inactive, RXFP1 ag inactive, pAkt inh inactive, hERG WT inh inactive and RXFP1 antag inactive.
Screening COc1ccc(-n2c(=O)c3ccc(C(=O)NCc4ccc(C)cc4)cc3n(CC(=O)Nc3ccc(F)cc3)c2=O)cc1 returned RXFP1 ag 32µM.
Screening CCOC(=O)C1(CCOc2ccccc2)CCN(Cc2nccn2CC)CC1 returned KCNH2 3.1 inh inactive, RXFP1 ag inactive, pAkt inh inactive, hERG WT inh inactive and RXFP1 antag inactive.
Screening Cc1ccc2c(CN3CCCCC3)cc(=O)oc2c1 returned KCNH2 3.1 inh inactive, RXFP1 ag inactive, pAkt inh inactive, hERG WT inh inactive and RXFP1 antag inactive.
`CCOC(=O)C1(CCOc2ccccc2)CCN(Cc2cccs2)CC1` gave KCNH2 3.1 inh -85.9, RXFP1 ag inactive, pAkt inh inactive, hERG WT inh inconclusive and RXFP1 antag inactive.
CC1CN(C)C(C)C/C1=N/Oc1ccccc1[N+](=O)[O-] (stereo not drawn) was read as KCNH2 3.1 inh inactive, RXFP1 ag inactive, pAkt inh inactive, hERG WT inh inactive and RXFP1 antag inactive.
NC(=O)COc1ccc(NC(=O)OCc2ccccc2)cc1 was read as KCNH2 3.1 inh inactive, RXFP1 ag inactive, pAkt inh -106.7%, hERG WT inh inactive and RXFP1 antag inactive.
For CC(C)=CCN1CCN(Cc2cccn2-c2nccs2)CC1CCO (stereo not drawn) the results were KCNH2 3.1 inh inactive, RXFP1 ag inactive, pAkt inh inactive, hERG WT inh inactive and RXFP1 antag inactive.
`O=[N+]([O-])c1ccc(N/N=C/c2ccc(O)c(O)c2O)c(S(=O)(=O)N2CCOCC2)c1` gave KCNH2 3.1 inh inactive, RXFP1 ag inactive, pAkt inh inactive, hERG WT inh inactive and RXFP1 antag -85.
Screening O=C(CCl)Nc1cc(SCC(O)CO)cc([N+](=O)[O-])c1 (stereo not drawn) returned KCNH2 3.1 inh inactive, RXFP1 ag inactive, pAkt inh inactive, hERG WT inh inactive and RXFP1 antag inactive.
Screening NC(=O)c1nsc(C(=O)N(c2ccc(Cl)cc2)C(C(=O)NCC2CCCO2)c2cccs2)c1N (stereo not drawn) returned KCNH2 3.1 inh inactive, RXFP1 ag inactive, pAkt inh inactive, hERG WT inh inactive and RXFP1 antag -62.3.
For COCCn1nnnc1C(C(C)C)N(Cc1ccccc1)Cc1cc2cc(OC)ccc2[nH]c1=O (stereo not drawn) the results were KCNH2 3.1 inh inactive, RXFP1 ag inactive, pAkt inh inactive, hERG WT inh inactive and RXFP1 antag inactive.
For O=C(CCCn1c(=O)c2cccn2c2ccccc21)NCCc1ccc(Cl)cc1 the results were RXFP1 ag inactive and RXFP1 antag -71.
CCn1c(=S)[nH]c2c(c1=O)C(C)(C)Cc1ccccc1-2 was read as KCNH2 3.1 inh inactive, RXFP1 ag 16µM, pAkt inh inactive, hERG WT inh inactive and RXFP1 antag inactive.
For CCC(=O)Nc1cc(SCCO)cc([N+](=O)[O-])c1 the results were KCNH2 3.1 inh inactive, RXFP1 ag inactive, pAkt inh -88%, hERG WT inh inactive and RXFP1 antag inactive.
For CCCCOc1ccc(/C=N/NC(=S)Nc2cc(C)ccc2C)cc1 the results were KCNH2 3.1 inh inactive, RXFP1 ag inactive, hERG WT inh inactive and RXFP1 antag inactive.
Screening O=C(CSc1nc2ccccc2c(=O)n1CCCN1CCOCC1)Nc1ccc(F)c(Cl)c1 returned KCNH2 3.1 inh inactive, pAkt inh inactive, hERG WT inh inactive and RXFP1 antag inactive.
For O=C(O)/C=C/C(=O)Nc1ccc(Oc2ccccc2)cc1 the results were KCNH2 3.1 inh inactive, RXFP1 ag inactive, pAkt inh inactive, hERG WT inh inactive and RXFP1 antag inactive.
Screening CSc1ccc(N2CCN(CCCNC(=O)Nc3ccccc3F)CC2)cc1 returned KCNH2 3.1 inh -78, RXFP1 ag inactive, pAkt inh inactive, hERG WT inh inactive and RXFP1 antag inactive.
For COc1cc(OC)cc(C(=O)NNC(=O)c2ccccn2)c1 the results were KCNH2 3.1 inh inactive, RXFP1 ag inactive, pAkt inh inactive, hERG WT inh inactive and RXFP1 antag -94.
CCOC(=O)c1cnc2ccc(Cl)cc2c1Nc1ccc(N2CCOCC2)cc1 was read as RXFP1 ag inactive and RXFP1 antag inactive.
O=C(c1cc(-c2cccc(Cl)c2)on1)N1CCN(c2ccccc2)CC1 was read as KCNH2 3.1 inh inactive, RXFP1 ag inactive, pAkt inh inactive, hERG WT inh inactive and RXFP1 antag inactive.
For COc1ccc(CNCCC(c2ccc(F)cc2)c2ccc(OC)cc2)cc1 (stereo not drawn) the results were KCNH2 3.1 inh -87.3, RXFP1 ag inactive, pAkt inh inactive, hERG WT inh -132.5 and RXFP1 antag inactive.
CCn1c(SCC(=O)Nc2ccc3c(c2)OCCO3)nnc1-c1cccs1 was read as KCNH2 3.1 inh -81, RXFP1 ag inactive, pAkt inh inactive, hERG WT inh inactive and RXFP1 antag inactive.
CN(C)CCCN(C(=O)c1ccc2c(c1)CCCC2)c1nc2ccc(Cl)cc2s1 was read as KCNH2 3.1 inh inactive, RXFP1 ag inactive, pAkt inh inactive, hERG WT inh inactive and RXFP1 antag -77.4.
For Cc1nc2ccc(Br)cc2c2c1CC(CBr)O2 (stereo not drawn) the results were KCNH2 3.1 inh inactive, RXFP1 ag inactive, pAkt inh inactive, hERG WT inh inactive and RXFP1 antag inactive.
For CCNC(=O)c1ccccc1NC(=O)c1cccc(S(=O)(=O)N2CCC(C)CC2)c1 the results were KCNH2 3.1 inh inactive, RXFP1 ag inactive, pAkt inh -100.8%, hERG WT inh inactive and RXFP1 antag inactive.
CCCCC(Sc1nc2cc3c(cc2c(=O)n1CCCC(=O)NCc1ccc2c(c1)OCO2)OCO3)C(=O)OCC (stereo not drawn) was read as RXFP1 ag inactive and RXFP1 antag inactive.
`COc1cccc(-c2ccc(NC(=O)C3CCCN(Cc4ccccn4)C3)cc2)c1` (stereo not drawn) gave KCNH2 3.1 inh inactive, pAkt inh inactive, hERG WT inh inactive and RXFP1 antag inactive.
For Nc1nnc(SCC(=O)NNC(=O)c2ccccc2)s1 the results were KCNH2 3.1 inh inactive, RXFP1 ag inactive, pAkt inh inactive, hERG WT inh inactive and RXFP1 antag inactive.
COc1ccc(-c2cc(OC(=O)c3ccccc3C)c3c(C)oc(C)c3c(=O)c2)cc1 was read as RXFP1 ag inactive and RXFP1 antag inactive.

Screens: PubChem BioAssay, National Center for Advancing Translational Sciences (NCATS)
